# Measurements published in the supplement of paper PMC3334620.
# Over roughly 33,000 sequences, “E-score (-0.5 to 0.5)” has its median near -0.021; the highest 2% begin near 0.32. The sample holds the highest values, similar sequences and a random draw of the others, so the mix is not that of the screen.
# Target: T1, Zap1 (UniProt P47043)
# T1 sequence: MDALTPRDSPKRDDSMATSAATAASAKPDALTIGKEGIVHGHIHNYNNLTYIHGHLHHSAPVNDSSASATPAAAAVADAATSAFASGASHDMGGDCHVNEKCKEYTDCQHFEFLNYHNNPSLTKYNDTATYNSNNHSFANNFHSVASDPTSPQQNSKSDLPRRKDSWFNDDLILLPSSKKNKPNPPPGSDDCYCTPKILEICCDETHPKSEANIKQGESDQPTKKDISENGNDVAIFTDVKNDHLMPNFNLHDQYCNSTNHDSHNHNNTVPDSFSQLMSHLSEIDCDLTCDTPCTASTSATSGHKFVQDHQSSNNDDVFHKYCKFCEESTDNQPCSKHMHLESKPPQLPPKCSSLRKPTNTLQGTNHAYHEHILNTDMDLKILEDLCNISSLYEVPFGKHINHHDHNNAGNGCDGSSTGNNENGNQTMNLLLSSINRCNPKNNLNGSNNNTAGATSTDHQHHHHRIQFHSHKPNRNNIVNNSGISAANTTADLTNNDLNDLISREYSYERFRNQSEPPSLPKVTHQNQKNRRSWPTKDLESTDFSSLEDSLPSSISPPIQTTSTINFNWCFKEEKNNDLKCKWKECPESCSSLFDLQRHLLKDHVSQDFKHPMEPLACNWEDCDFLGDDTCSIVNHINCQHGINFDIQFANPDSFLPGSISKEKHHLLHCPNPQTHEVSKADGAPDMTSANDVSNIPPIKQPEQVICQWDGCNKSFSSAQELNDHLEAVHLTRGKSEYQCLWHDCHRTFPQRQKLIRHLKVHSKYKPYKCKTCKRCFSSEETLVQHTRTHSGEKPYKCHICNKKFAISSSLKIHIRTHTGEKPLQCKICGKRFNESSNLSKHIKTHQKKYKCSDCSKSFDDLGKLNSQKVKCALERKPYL
# Test: PBM E-score (8-mer binding enrichment) (E-score (-0.5 to 0.5)); higher = stronger / more preferred TF binding
# Settings: protein concentration: 200 nM; construct: GST-full length
# Procedure: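 Universal 'all 10-mer' protein binding microarrays (Agilent AMADID 015681) probed with GST-tagged S. cerevisiae TFs (full-length or DBD) made by in vitro transcription/translation (PURExpress), about 100-200 nM. Bound TF was detected with fluorescent anti-GST. Each ungapped 8-mer (which stands for itself and its reverse complement) is scored by the PBM enrichment score (E-score), a modified Wilcoxon-Mann-Whitney statistic from -0.5 to +0.5, computed with the Universal PBM Analysis Suite. Scale: above 0.35 generally sequence-specific binding.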
row,Sequence,PBM E-score
1,ATCCAACA,0.0629
2,CAAGTGCG,-0.0607
3,AGTGGTTG,0.312
4,GTTCTTAA,0.0134
5,AAAGGTAA,0.361
6,GAGGTTCC,0.223
7,GCATCTTA,-0.0867
8,AGATGCGG,0.0772
9,GGGTACAC,0.141
10,CGGGTTAA,0.356
11,AGGGTTGG,0.333
12,CAAAACCA,0.311
13,CGCCTACG,-0.23
14,CTGTACTA,0.0369
15,AGGGTCAT,0.449
16,AAAAGTCG,-0.033
17,GATACTGC,-0.126
18,CCTCTTGA,0.148
19,GGTCGCGA,0.32
20,GGTTAACA,0.32
21,TCAAAAAA,0.202
22,TGGTACCA,0.357
23,ACTAACTG,0.126

row,Sequence,PBM E-score
1,ACAAACCG,0.027
2,CCGGTGTC,0.0219
3,AGGGTTCG,0.0919
4,CCGGGTTC,0.247
5,GGGTCACC,0.438
6,CCGGTAAC,0.316
7,GGATAAAC,0.149
8,GAAACATA,0.318
9,ACCTACCC,0.316
10,CACCCTGA,0.162
11,ACATAGCC,-0.0651
12,CCCCTGAC,0.113
13,AAACCTTA,0.288
14,ATAACCTG,0.412
15,GTAATGCA,-0.157
16,AGCCACCC,-0.108
17,GATAAACC,0.21
18,AACCGCGA,0.367
19,GGTAGCAA,0.0702
20,TATGGGGA,0.145
21,ACGTTAAC,0.0746
22,AAAGGTCA,0.449
23,CTGACCCA,-0.11

row,Sequence,PBM E-score
1,AGAAACTA,-0.0549
2,GGGTCACA,0.398
3,CGAATCGA,0.00445
4,AAATACCA,0.129
5,ATTGCGGG,0.11
6,ACGGGTTA,0.408
7,AGGGTTCC,0.354
8,CATTAACG,0.0999
9,CGCCCTAA,-0.126
10,AAACCAAA,0.254
11,AACAGTCT,-0.14
12,TATCGATA,0.285
13,AGTGGTCA,0.197
14,CACTACCG,0.129
15,CCATGACC,0.416
16,GAGCAACC,0.0661
17,CACCCTTC,0.135
18,GTCGAGCA,-0.236
19,GAGACCTC,0.0168
20,ATCGATTC,-0.119
21,CGACAGCG,-0.154
22,CAAATTCC,-0.00509
23,ACTCATGA,-0.0211

row,Sequence,PBM E-score
1,ATAGGGTC,0.272
2,AAGGTAGC,0.307
3,CCCCCTGC,-0.372
4,GTTTAGCA,-0.0642
5,GAGTCACC,0.0467
6,AGCCTTAT,-0.0493
7,CAGTTACC,0.208
8,CACCGGTA,0.188
9,ACAAGGGG,-0.128
10,TCCAGCGA,-0.138
11,ATGGTAAC,0.392
12,AAGGGAAC,0.0495
13,ACGAGTTA,0.0684
14,CAATGAGC,-0.126
15,TTGCTAAA,-0.0992
16,AGGGGTCA,0.438
17,GTTGGCCA,-0.015
18,CTAATGGC,0.134
19,ATAACCGG,0.387
20,TGACACCA,-0.0107
21,AATACCCA,0.158
22,AGCTCGAG,-0.0098
23,CAGGTACG,0.0402

row,Sequence,PBM E-score
1,CGTAGTTA,0.177
2,CCTCGAGG,0.331
3,TATTAGGA,0.0916
4,AGTTATAC,0.104
5,AGATAACC,0.435
6,ACGCATTA,0.12
7,ACCCTCTA,0.355
8,AAGGGCGC,0.0237
9,AGTAACCA,0.387
10,ACGGGGTC,0.218
11,CCAGGTAA,0.041
12,AATTAATT,0.0914
13,GTTGGTTA,0.316
14,AAGGTTCG,-0.0644
15,GAAGGTGA,0.116
16,GGGGGGAA,-0.411
17,AGATACCA,0.137
18,AGCAATGG,-0.133
19,CACCATGA,0.00417
20,GGTTAGGA,0.296
21,GAGTACCA,0.247
22,AAGTTAGT,-0.0228
23,CTCTACGA,-0.0991
